Out of some 65,000 compounds screened, about 2,100 (3.2%) showed an effect of 50% or more. The median lay at about -52%. For the sample, strong results were picked, then their nearest neighbours and some compounds at random.
Tested on: Plasmodium falciparum
Experiment: Screen against P. falciparum Asexual Blood Stage (ABS), at 5uM
Format: functional, Dd2
Conditions: tested at 5 uM

SMILES	INHIBITION [%]
CNC(=O)C1CCN(CC(=O)Nc2cc(C(C)C)no2)CC1	-141
CCOc1nnc(CN2CCN(CCOC)CC2)s1	-108
CCS(=O)(=O)N1CCc2ccc(NC(=O)Nc3cccc(F)c3)cc21	-51.9
CN(C)C(=O)C1CCCN(C(=O)c2ccccc2-n2cc(CN)cn2)C1 (configuration not stated)	25.8
Cc1cccc(C(=O)N2CC[C@@H]3[C@H]2CCC(=O)N3c2ccccc2)n1	-87
CCc1nn(-c2cc(Oc3cc(C)ccc3C)ncn2)c(N)c1C#N	-64
Cc1ccc(CNC2CCN(CCc3ccncc3)CC2)s1	-1.43
Cn1cc(NC(=O)Cn2cc(-c3ccccc3)ncc2=O)cn1	-15.3
CC(C)c1nnc2n1CCN(C(=O)c1cc(Cl)c[nH]1)C2	5.02
O=C(NC1CCCN(CCCc2ccccc2)C1)c1ccc(Cl)s1 (configuration not stated)	60.9
CCN(CC1CCOC1)S(=O)(=O)Cc1ccccc1Cl (configuration not stated)	-53.1
CSc1ccc(CNC(c2ccccc2F)c2nccn2C)cc1 (configuration not stated)	-98
Cc1ccc(CN2C[C@@H]3CN(CC4CCOCC4)CCO[C@@H]3C2)s1	-95.1
COc1ccc2c(c1)C(=O)NC1(CC2)CCN(Cc2ccc(F)cc2)C1 (configuration not stated)	66.7
O=S(=O)(NC1CCC12CCN(CC1CCOCC1)CC2)c1ccccc1 (configuration not stated)	-62.3
Cc1nnc(SCC(=O)NCc2ccc3c(c2)CCC(=O)N3)s1	-34.4
CC(C)CC1CC(=O)Nc2c1cnn2Cc1ccco1 (configuration not stated)	-129
c1cc(CN2CCCC2)cc(-n2ccnc2-c2ccncc2)c1	6.67
COc1cn(CC(N)=O)c(CSc2nccc(C)n2)cc1=O	-34.1
O=C(NCCN1CCC(c2cccs2)CC1)c1ccc(F)cc1Cl	-19.5
CSc1ccc(CNC(c2ccccc2)c2nccn2C)cc1 (configuration not stated)	-22.4
CC(C)NC(=O)Nc1ccc(-c2nc(C(C)C)no2)cc1	-60.3

SMILES	INHIBITION [%]
Cc1ccc(S(=O)(=O)c2ncccc2CN2CCN(C)CC2)cc1	24.6
O=C(c1cscn1)N1CCc2c(COCC3CC3)cncc2C1	-54.8
CCCN1CCC(NC(=O)c2csc(C)c2-c2ccccc2)CC1	28.9
Cc1nccn1[C@@H]1CC[C@@H](N(C)S(=O)(=O)c2cccc(F)c2)[C@H]1O	-107
COC1(CNC(=O)NCCOc2ccccc2)CCSC1 (configuration not stated)	-45.4
Cc1ccsc1CN(CCN(C)C)C(=O)c1ccccc1C#N	60.9
Cc1cc(C)n(CC2CN(Cc3cnc(C)s3)CCO2)n1 (configuration not stated)	53.2
CCn1cc(CNc2ccc3nccnc3c2)cn1	-14.1
Cc1nc(CN2CCN(C3CCOC3)Cc3cccnc32)cs1 (configuration not stated)	-78.6
CN1CCN(C2CCN(CCOc3cccc(Cl)c3)CC2)C1=O	-9.24
Cc1nc(COC[C@@H]2CCC[C@@]23CN(C)CCO3)cs1	15.6
COc1ccc(CCN2CCCC(CN(C)Cc3ccc(C)o3)C2)cc1 (configuration not stated)	-45.9
Cc1ccc(CN2CCC3(CCC3NS(=O)(=O)c3ccccc3)CC2)o1 (configuration not stated)	62.4
CC(CNC(=O)c1ccc(Cl)cc1F)N1CCCC1 (configuration not stated)	-2.96
Cc1cccc(OCC(O)CN2CCN(c3nccs3)CC2)c1 (configuration not stated)	-7.68
Cc1ccc(C)n1-c1c(C(=O)NCC(C)N(C)C)cnn1C (configuration not stated)	-93.5
CS(=O)(=O)NC(=O)c1ccn(-c2ccccc2Cl)n1	-38.1
Cc1ncsc1CN1C[C@H](NC(=O)C2CCOCC2)[C@@H](C(C)C)C1	-21.1
COc1ncccc1CNC1CCc2c(ccc(=O)n2C)C1 (configuration not stated)	-74.3
COc1nccc(N2CC[C@@H](N3CCC(O)CC3)[C@H](O)C2)c1C#N	-75.9
CC(C)c1nnc2n1CCN(Cc1ncc(-c3ccccc3)o1)C2	62
CCC[C@@H]1CN(C(=O)c2conc2-c2ccccc2)C[C@H]1N(C)C	52.8

SMILES	INHIBITION [%]
CSC1=Nc2c(cnn2-c2ccc(C)cc2)C2=NCCCN12	53.5
CN(Cc1ccco1)[C@@H]1CN(Cc2ccc(F)cc2)[C@@H]2CCCO[C@H]12	56.5
O=C(CCn1cccn1)NCC(c1cccs1)N1CCOCC1 (configuration not stated)	-64.1
COc1ccccc1Cc1nnc(SCCS(C)(=O)=O)o1	-75.9
CCc1cc(N2CCS(=O)(=O)CC2)n2nc(C)c(C)c2n1	-16.5
CC(C)(C)C(N)C1=NC(=C2N=CN=N2)NO1 (configuration not stated)	-49.9
CC1(C)CC(n2cc3nc(N4CCOCC4)[nH]cc-3c2=O)CC(C)(C)N1	-53.2
CC(NC(=O)NCCCn1cncn1)c1ccncc1 (configuration not stated)	-85.1
Cc1cc(C(=O)N2C[C@@H]3COC[C@]3(CN(C)C)C2)sc1C	-113
COCCN(Cc1sccc1C)C(=O)C1CCCN(C(N)=O)C1 (configuration not stated)	-75.6
COc1cccc(CNC(Cc2cccs2)c2nc(C)c(C)s2)c1OC (configuration not stated)	-80.8
Cc1ccsc1CN(CCN(C)C)Cc1ccccn1	58.9
CC1CN(Cc2ccccc2Cn2cccn2)CCN1C (configuration not stated)	48.4
CCOC(=O)N1CCc2ccccc2C12CCNCC2	54.6
CC(Cn1cccn1)NCCCc1nc(-c2cccs2)no1 (configuration not stated)	67.8
Cc1ccc(N2CCN(C(=O)CN3C[C@H]4CC[C@@H]3C4)CC2=O)cc1	-73.1
CN(CCO)c1nc(-c2ccccn2)nc2c1CCNC2	-79.2
COc1cc(C(C)=O)ccc1OCCNCc1ccco1	1.68
Cn1cc(CN2CCC3(CC2)CCN(Cc2ccccn2)CC3)cn1	-19.8
CCC(CC)C(=O)NCC1(NC(C)c2ccccc2)CCOCC1 (configuration not stated)	-6.09
CN(Cc1cn2c(n1)CN(C1CCOCC1)CC2)Cc1ccco1	-29.2
Cc1noc(C)c1CCC(=O)N1CCCN(Cc2cccs2)CC1	-63

SMILES	INHIBITION [%]
COc1c(CNC2CCc3ccccc32)c(C(C)C)nn1C (configuration not stated)	62.5
CN(C)CC1(O)CCCN(c2nc(-c3ccccc3)no2)CC1 (configuration not stated)	-61.2
CN(C)c1cc(C(=O)N2CCCCCC2)ccn1	-8.55
O=C1C(N2CCOCC2)CCCN1Cc1cccc(C(F)(F)F)c1 (configuration not stated)	-61.2
CN(C)CCN(Cc1ccc(C(F)(F)F)cc1)C(=O)c1cc[nH]n1	35.8
CCC(=O)N1CCCCC1c1nc(O)c2c(n1)CN(C(C)=O)CC2 (configuration not stated)	-29.8
Cc1cc(NCCNS(=O)(=O)c2cn(C)nc2C)c2ccccc2n1	3.35
Cc1cc(C)n(CC(C)NC(=O)C2(c3ccc(F)cc3)CC2)n1 (configuration not stated)	-44.3
CC(C)(C)n1ncc(NCc2ccccc2)c(Cl)c1=O	-43.4
CCc1cnc(N2C[C@@H]3C[C@H](C(=O)NCC(C)C)[C@H](C2)O3)nc1	-47.5
CN(Cc1cccnc1)C1COC2(CCN(Cc3nccs3)CC2)C1 (configuration not stated)	-52.5
Cc1ccc(C(C(=O)NCCc2nc(C)cc(C)n2)N(C)C)cc1 (configuration not stated)	-102
COc1ccc(C[C@H]2CNCC[C@H]2OC)cc1	58
COCCN1CC[C@H](OC)[C@@H]1Cc1ccccc1	62.8
CCOc1ccc(NC(C)=O)cc1S(=O)(=O)Nc1cc(C)on1	-90.8
CC(C)(C)NC(=O)N1CCC(Oc2ccc(C(F)(F)F)cn2)CC1	-12
Cc1cc(C(=O)N2CCc3ncc(CN4CCCC4)n3CC2)no1	-1.1
CN(C)CC1CN(Cc2nc(-c3cccnc3)no2)CCO1 (configuration not stated)	-51.1
CN(C)c1ccc(C(=O)N2CCCC(n3cccn3)C2)cn1 (configuration not stated)	-240
Cn1cnc(S(=O)(=O)N2CCCc3cc(F)cc(F)c32)c1Cl	-84.8
CC(C)C1=NOC2(CCN(Cc3c[nH]c4ccccc34)CC2)C1	2.84
CCOc1cc(C(=O)N2CCCC2)cc2occc12	-69.7

SMILES	INHIBITION [%]
N#CC(NC(=O)CCCOc1cccnc1)c1ccc(F)cc1F (configuration not stated)	-69.7
COc1ccc(-n2cccn2)cc1S(=O)(=O)N1C[C@H](C2CC2)[C@@H](N)C1	58.9
Cc1cc(C[C@@H]2CCC[C@H]2NCc2cc(F)ccc2F)on1	20.7
CNC(=O)C1=NOC2(CCN(Cc3nccs3)C2)C1 (configuration not stated)	-90.7
Cc1ccc(OCC(O)CN2CCC(Cn3cc(C)cn3)CC2)cc1 (configuration not stated)	-93.6
Cc1occc1C(=O)N1C[C@@H]2OCCN(CCN3CCCC3)[C@@H]2C1	-86.8
CC(C)N(C)[C@@H]1CCN(S(C)(=O)=O)[C@H]1Cc1ccccc1	54.9
c1ccc(Cc2nc(CNC3CCC4(CCNCC4)CC3)no2)cc1	39.2
O=C(CC1CC1)N[C@@H]1CN(C(=O)c2ccoc2)C[C@@H]2CCCO[C@@H]21	-102
Cc1cc(NC(=O)C(C)N2CCN(c3ccc(C#N)cc3F)CC2)no1 (configuration not stated)	-124
O=C(NCCN1CCC(c2cccs2)CC1)c1ccccc1C(F)(F)F	34.2
CCOCC(O)CN1CCN(C(=O)c2ccc(C)nc2)CC1 (configuration not stated)	60.7
CCCn1cc(CN2CCC(c3[nH]ncc3S(C)(=O)=O)C2)cn1 (configuration not stated)	-45.2
Cc1nc(C)n(CC2CCCN2Cc2nc(C)c3ccccc3n2)n1 (configuration not stated)	55
CCC1(CC)C(=O)NC(=O)N/C1=N/c1cccc(OC)c1	-27.2
CCN1CCCC(O)(CN(C)Cc2c(C)nn(C)c2C)C1 (configuration not stated)	-105
C[C@@H]1CCC[C@H](C)N1CC(=O)N1CCc2[nH]c(-c3ccccc3)nc2C1	-64.1
CCN(Cc1cc(Cl)ccc1OC)Cc1nccn1C	67.2
Cc1nc(COC[C@@]23CCC[C@@H]2CN(Cc2cnn(C)c2)C3)cs1	-28.9

From ChEMBL document CHEMBL4513216, “Probing the Open Global Health Chemical Diversity Library for Multistage-Active Starting Points for Next-Generation Antimalarials” (ACS Infect Dis, 2020)
